Source: PubChem (National Center for Advancing Translational Sciences (NCATS))
Rab9 promoter act – qHTS Assay for Rab9 Promoter Activators. Huh7 Rab9 promoter-luciferase reporter, luminescence, 24 h. Potency, µM (top dose mostly 9.22 µM), inactives show at the highest dose activation, negative = inhibition, usual class: activators. 2.8% of 320,000 active; further: % of control where 0% means no effect; nearly all actives have a fitted effect of over 60% in size
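Cells were plated at 1500 per well in reduced-serum medium with 10% FBS and left 2 h. Compound in DMSO was then added for 24 h at 37 °C. Reporter signal was read by luminescence after 10 min with luciferase detection reagent.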
SMN2 splice enh – qHTS Assay for Enhancers of SMN2 Splice Variant Expression. HEK293 SMN2-luciferase splicing reporter, luminescence, 30-36 h. Potency, µM (highest dose often 46.1 µM), for the others: at the highest dose activity change, positive = activation, usual class: activators. 2.8% of 210,000 active. AID 1458, 2008; further: % of control where 0% means no effect; nearly all actives have a fitted effect of over 55% in size
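HEK293 cells carry an SMN2 minigene-luciferase reporter in which exon 7 inclusion puts luciferase in frame. Cells were seeded at 2000 cells/well, attached for 10-12 hours, then exposed to compounds for 30-36 hours at 37C before ONE-Glo luminescence.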
ELG1 genotox – qHTS screen for small molecules that induce genotoxicity in human embryonic kidney (HEK293T) cells expressing luciferase-tagged ELG1; AID 504466, 2011; Potency, µM (titrated, usually from 46 µM), for the others: top-dose activity change, positive = activation, hits mostly activators; 1.3% of 330,000 active; HEK293T ELG1-luciferase reporter, luminescence, 16 h; further: % of control where 0% means no effect; nearly all actives have a fitted effect of over 60% in size
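Screening used a luciferase reporter fused to human ELG1 in HEK293T cells. Luminescence was read on a CCD plate imager after 16 hr exposure and 30 min ONE-Glo incubation.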
NPC1 prom act – qHTS Assay for NPC1 Promoter Activators; Potency, µM (titrated, usually from 9.22 µM), inactives show at the highest dose activation, hits mostly activators; Huh7 NPC1 promoter luciferase reporter, 24 h; 2.4% of 320,000 active; further: % of control where 0% means no effect; nearly all actives have a fitted effect of over 60% in size
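Luminescence from an NPC1 promoter-driven luciferase reporter in stably transfected Huh7 cells was measured after 24 h compound treatment at 37 °C, followed by 10 min ambient incubation with luciferase detection reagent.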
FLuc counter – qHTS profiling assay for firefly luciferase inhibitor/activator using purifed enzyme and Km concentrations of substrates (counterscreen for miR-21 project); Luciferin 4-monooxygenase (Photinus pyralis), P08659; 6.9% of 360,000 active; purified FLuc, Km substrates, luminescence inhibition; AID 588342, 2011; Potency, µM (top dose mostly 57.5 µM), for inactives: at the top dose activity change, negative = inhibition, hits mostly inhibitors;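 further: plate controls were vehicle for no effect and reference inhibitor for full effect; nearly all actives have a fitted effect of over 55% in size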
Target sequence (P08659 whole entry, looked up): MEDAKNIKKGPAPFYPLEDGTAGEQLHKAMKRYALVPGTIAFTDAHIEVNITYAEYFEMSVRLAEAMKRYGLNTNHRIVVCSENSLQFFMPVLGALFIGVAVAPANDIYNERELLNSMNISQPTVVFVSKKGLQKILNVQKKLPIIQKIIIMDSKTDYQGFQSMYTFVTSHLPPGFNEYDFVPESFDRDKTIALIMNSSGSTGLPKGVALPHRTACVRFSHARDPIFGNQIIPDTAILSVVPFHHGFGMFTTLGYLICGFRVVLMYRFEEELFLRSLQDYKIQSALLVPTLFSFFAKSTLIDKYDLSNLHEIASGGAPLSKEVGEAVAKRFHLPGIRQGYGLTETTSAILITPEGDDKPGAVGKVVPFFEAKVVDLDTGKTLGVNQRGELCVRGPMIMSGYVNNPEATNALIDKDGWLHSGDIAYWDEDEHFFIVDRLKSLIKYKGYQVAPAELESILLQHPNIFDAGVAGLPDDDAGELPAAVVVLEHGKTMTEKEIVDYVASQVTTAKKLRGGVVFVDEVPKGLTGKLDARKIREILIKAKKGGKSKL
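Biochemical qHTS of compounds, final roughly 60 µM downward over six points, against 10 nM purified firefly luciferase using Km concentrations of substrates (10 uM D-luciferin, 10 uM ATP) in Tris acetate pH 7.5 buffer; luminescence output.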
Active calls of the source: *; ? = inconclusive; . = not tested or not shown. Rows were chosen to be rich in hits. Some 7.5% of all compounds tested hit in one or more screens of this group. The call rests on the fitted dose curve; in most records, active means well fitted curve in the direction sought with a large enough effect; inconclusive means small, poorly fitted or top-dose-only effect, or another doubt; inactive means no such curve, though single readings can be large; an effect the other way counts as inactive or inconclusive. Potency means the concentration at half of the fitted maximal effect.

SMILES	Rab9 promoter act	SMN2 splice enh	ELG1 genotox	NPC1 prom act	FLuc counter
O=C(/C=C/c1ccccc1)NCCSCc1ccccc1Cl	-2%	-16%	?	0%	?
COC(=O)c1ccc(C[n+]2ccccc2)cc1	4%	.	0%	-1%	0%
COc1ccc(-c2nc3ccccc3[nH]2)cc1	0.63µM*	2.5µM*	0.52µM*	0.5µM*	0.67µM*
O=C(O)c1ccccc1N/N=C\c1ccnc2ccccc12	?	5µM*	0.58µM*	0.35µM*	0.17µM*
CCS(=O)(=O)N1CCC(C(=O)Oc2ccc(Cl)cc2)CC1	-2%	.	2%	-3%	0%
CCn1cc(/C=C(\NC(=O)c2ccccc2Cl)C(=O)NCCN2CCOCC2)c2ccccc21	-1%	.	-3%	1%	17µM*
COc1ccc(C(=O)Nc2ccc(N3CCCC3)cc2)cc1Br	28%	.	9%	17%	?
Cc1ccc(CNC(=O)CCNC(=O)N2CCn3c2nc2ccccc23)cc1	-5%	.	-2%	-4%	?
CCc1nc2oc3ccccc3c(=O)c2c(=O)n1-c1ccccc1	3%	11µM*	13µM*	14%	-1%
Cc1nc(/C=C/c2ccccc2)[nH]c(=O)c1-c1ccccc1	0.63µM*	2.8µM*	?	?	1.9µM*
O=C(CNc1cccc(S(=O)(=O)N2CCCCC2)c1)Nc1cccc(F)c1	-3%	.	-6%	-1%	1%
Nc1nc(Nc2ccccc2)sc1C(=O)c1ccccc1	?	.	-3%	2.5µM*	19µM*
COc1cccc(NC(=O)COc2ccc(C(=O)N3CCN(C)CC3)cc2)c1	-2%	.	0%	-1%	-8%
COc1ccccc1NS(=O)(=O)c1cc(NC(=O)CCc2nc3ccccc3c(=O)[nH]2)ccc1C	-4%	.	-11%	1%	3%
COc1cc(SC)ccc1C(=O)Nc1ccon1	2.8µM*	?	?	?	13µM*
CCOC(=O)Cc1c(C)nc2c(-c3ccccc3)c(C)[nH]n2c1=O	2%	-17%	-3%	2%	-12%
Cc1ccc(/C=N/NC(=O)c2ccc(N(C)S(=O)(=O)c3ccccc3)cc2)cc1	0%	.	-38%	-1%	8.5µM*
Cc1c(CCC(=O)O)c(=O)oc2cc3oc4c(c3cc12)CCCC4	5%	.	10%	2%	6µM*
COC(=O)c1c(NC(=O)COC(=O)[C@@H](NS(=O)(=O)c2cccc(Cl)c2)C(C)C)sc2c1CCC2	-4%	-12%	-3%	0%	0%
Cc1cccc(-c2cc(C(=O)NCc3ccccn3)c3ccccc3n2)c1	17%	12%	-2%	9%	8.5µM*
COc1cccc(Nc2nc(-c3cccnc3)cs2)c1	?	.	?	?	4.8µM*
NC(=O)c1ccccc1N/C=C/C(=O)c1ccco1	3.2µM*	11µM*	5.2µM*	?	9.5µM*
COc1ccccc1C(=O)NCc1ccccc1	2%	-19%	7%	0%	-2%
CC(C)C(=O)N1CCC(c2nc(-c3ccc(S(=O)(=O)N4CCCC4)cc3)no2)CC1	0%	-52%	-4%	2%	9%
O=C(c1ccc(C(=O)N2CCCc3ccccc32)s1)N1CCCc2ccccc21	0%	-38%	-9%	-1%	-1%
CC(C)C(C(=O)Nc1nccs1)N1C(=O)c2ccccc2C1=O (configuration not stated)	-7%	-1%	0%	0%	-2%
COc1cc(C(=O)NCC(=O)NNC(=O)C2COc3ccccc3O2)cc(OC)c1OC (configuration not stated)	1%	.	2%	-2%	0%
Nc1c(-c2ccc(Cl)cc2)cnn1-c1cccc(C(F)(F)F)c1	?	-11%	7%	?	?
CCOC(=O)C1CCN(C(=O)CN(c2ccc(OC)cc2)S(=O)(=O)c2c(C)noc2C)CC1	-1%	-8%	2%	2%	-1%
